# Tau fibril ThT: tau fibrillization inhibition (ThT binding). P10636. recombinant tau K18 P301L, heparin-induced fibrillization, ThT fluorescence. Potency, µM (doses to about 57.4 µM), for the others: top-dose activity, negative = inhibition, most hits filed as inhibitors. hit rate 2.1% among 270,000. AID 1460; also: potency is read from the fitted curve at half-maximal effect; nearly all actives have a fitted effect of over 55% in size
# Target sequence (P10636 561-689 P618L limits assumed): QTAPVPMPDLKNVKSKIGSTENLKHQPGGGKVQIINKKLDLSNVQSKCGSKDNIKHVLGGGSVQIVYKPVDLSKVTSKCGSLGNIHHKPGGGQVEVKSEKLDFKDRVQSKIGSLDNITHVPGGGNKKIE
#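 Recombinant human tau K18 fragment […] carrying P301L, 15 uM unlabeled plus 0.24 uM Alexa 594-labeled, was fibrillized with 20 uM heparin in 100 mM sodium acetate pH 7 for 6 hr at 37 C; 30 uM ThT fluorescence read after 1 hr.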
# Sfp PPTase inh: Sfp phosphopantetheinyl transferase inhibition | Q9F4F7 | Biochemical Sfp PPTase activity, qHTS | Potency, µM, inactives show largest response in the series, negative = inhibition, usual class: inhibitors | hit rate 3.5% among 310,000;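 also: the enzyme is Sfp with the accession as filed and its product quenches rhodamine fluorescence; potency is read from the fitted curve at half-maximal effect; 0% = enzyme reaction without inhibitor and -100% = no enzyme wells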
#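 Fluorescence-quenching assay with 15 nM Sfp, 5 uM rhodamine-CoA and 12.5 uM BHQ-2-labelled ybbR peptide in pH 7.6 Hepes/MgCl2 buffer. Enzyme was pre-incubated with compound for 15 min at room temperature. Rate was taken from the 30-min fluorescence change (525/598 nm).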
# Coupling enz: inhibits coupling enzyme system, counter-screen for aldolase hits; coupling enzyme system counterscreen, AmpLite Red fluorescence; activity change, negative = inhibition, % at 58.2 µM, hits read low; hit rate 0.67% among 290,000; in the data active = activity change below about -30%
#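 Coupling enzymes only (glyceraldehyde-3-phosphate) + compound, at 57.5 uM final, 10 min RT; add substrate/coupling/AmpLite Red mix, 20 min RT; fluorescence ex 525/em 598 nm. Actives flag coupling-system interference.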
# Tau FP inhib: tau fibrillization inhibition (FP) | hit rate 0.39% among 280,000 | P10636 | K18 P301L tau heparin fibrillization, Alexa594 FP, 6 h | Potency, µM (titrated, usually from 57.7 µM), for inactives: at the top dose activity, negative = inhibition, actives largely listed as inhibitors | AID 1468; also: potency is read from the fitted curve at half-maximal effect; nearly all actives have a fitted effect of over 55% in size
#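 Human tau K18 […] P301L fragment, 15 uM unlabeled plus 0.24 uM Alexa 594-labeled tau (final), with compound and 20 uM heparin in 100 mM sodium acetate pH 7; 6 hr at 37 C, then Alexa 594 FP read.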
# G9a block: G9a (human) methyltransferase inhibition | Q96KQ7 | G9a H3K9 monomethylation, AlphaScreen, 2 h | Potency, µM (top dose mostly 102 µM), inactives show at the highest dose activity, negative = inhibition, usual class: inhibitors | hit rate 8.8% among 350,000 | AID 504332; also: potency is read from the fitted curve at half-maximal effect; nearly all actives have a fitted effect of over 75% in size
# Target sequence (Q96KQ7 913-1193 limits assumed): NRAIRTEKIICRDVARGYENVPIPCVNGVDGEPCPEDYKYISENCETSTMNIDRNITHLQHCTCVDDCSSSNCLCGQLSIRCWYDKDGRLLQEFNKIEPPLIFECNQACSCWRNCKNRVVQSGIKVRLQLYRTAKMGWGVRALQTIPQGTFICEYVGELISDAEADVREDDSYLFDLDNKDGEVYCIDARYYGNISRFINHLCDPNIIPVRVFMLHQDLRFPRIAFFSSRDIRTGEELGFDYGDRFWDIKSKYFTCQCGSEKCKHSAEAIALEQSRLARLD
#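 G9a (20 nM) preincubated 15 min RT with compounds, then 500 nM biotinylated H3K9 peptide and 20 uM SAM added; 2 h RT reaction. Monomethyl-H3K9 product detected by AlphaScreen with anti-H3K9me1 antibody, streptavidin donor and anti-rabbit IgG acceptor beads.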
# Tau fluor counter: counter-screen for tau fibril formation inhibitors; tau K18 P301L (four-repeat tau fragment) Alexa594 fluorescence, heparin fibrillization; Potency, µM (top dose mostly 57.7 µM), for inactives: at the top dose activity change, negative = decrease; hit rate 0.93% among 280,000; also: potency is read from the fitted curve at half-maximal effect; nearly all actives have a fitted effect of over 55% in size
#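 Human K18 P301L tau (15 uM unlabeled plus 0.24 uM Alexa 594-labeled, final) in 100 mM sodium acetate pH 7 was mixed with compound and 20 uM heparin and incubated 6 hr at 37 C.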
# Starred values were filed as active, the others as inactive; ? = inconclusive; · = not tested or not shown; ! = not confirmed by another sample; [ ] = remark or other dose. Rows were chosen to be rich in hits. Some 11% of all compounds tested hit in one or more screens of this group. Unless noted, calls follow the shape of the dose curve; as a rule, active = well fitted curve in the direction sought with a large enough effect; inconclusive = small, poorly fitted or top-dose-only effect, or another doubt; inactive = no such curve, though single readings can be large; an effect the other way counts as inactive or inconclusive. Unless noted, % is scaled to controls: 0 for no effect and ±100 for the full control effect.
SMILES,Tau fibril ThT,Sfp PPTase inh,Coupling enz,Tau FP inhib,G9a block,Tau fluor counter
O=C(CCC1N=C2c3ccccc3N=C(SCc3cccc(Cl)c3)N2C1=O)N1CCN(c2ccccc2)CC1 (configuration not stated),?,·,·,-2.6%,?,-18.4%
C[C@H]1CC[C@@H]2[C@@H](C)[C@H]3C(C[C@H]4C5CC[C@H]6C[C@@H](O)CC[C@]6(C)C5CC[C@]34C)N2C1 (some centres not stated),·,-5.4%,-0.6,·,·,·
COCCCn1c(N)c(C(=O)NCc2ccco2)c2nc3ccccc3nc21,?,22.4µM*,-35.0*,-14.1%,·,?
CCS(=O)(=O)C(C)(C)S(=O)(=O)CC,·,13.9%,·,·,-38.2%[12.7 µM],·
CCOC(=O)C1CCN(/C=C2\C(=O)NC(=S)N(CC)C2=O)CC1,6.8%,79.4µM*,2.9,3.7%,-6.6%,5.0%
C/C(Cl)=C/CC1(CN2CCCC2=O)C(=O)NC(=O)NC1=O,7.5%,7.4%,-2.9,-2.7%,?,12.7%
COCCOC(=O)C1=C(C)OC(N)=C(C(=O)OC)C12C(=O)Nc1ccccc12 (configuration not stated),39.8µM*,13.7%,0.8,?,12.9%[59 µM],-20.8%
O=C(CC1NCCC[C@H]1O)Cn1cnc2cc(Br)c(Cl)cc2c1=O (some centres not stated),·,?,·,·,-50.4%[12.7 µM],·
O=c1[nH]c(=O)n(CCC2=CCCCC2)c(O)c1/C=N/Nc1cccc2ccccc12,17.8µM*,-26.5%,-16.5,?,1.78µM*,?
CC(=O)NC(Cc1ccc(N(CCCl)CCCl)cc1)C(=O)O (configuration not stated),-12.4%,-1.4%,2.5,10.6%,-25.2%[59 µM],-1.8%
ClC1=C(Cl)C2(Cl)C(CBr)CC1(Cl)C2(Cl)Cl (configuration not stated),·,-0.5%,·,·,0.1%[12.7 µM],·
Cc1c(NC(=O)Nc2cccc(C(F)(F)F)c2)sc2nc3n(c(=O)c12)CCC(C)CC3 (configuration not stated),7.0%,·,·,12.7%,2.8%[59 µM],?
CN1C(=O)NC(=O)/C(=C/c2ccc(C(=O)O)cc2)C1=O,·,44.7µM*,-0.2,3.9%,-42.0%,?
COc1ccc(CN2CCN(c3ccccc3F)CC2)cc1O,-10.7%,-15.2%,-1.9,1.0%,10µM*,-2.8%
CCN(CC)/[N+]([O-])=N/O,1.3%,-8.2%,3.3,-2.0%,-37.5%[2.33 µM],2.4%
CC(C)C[C@H](NC(=O)[C@H](Cc1ccccc1)NC(=O)CNC(=O)[C@@H](NC(=O)[C@@H](N)Cc1ccc(O)cc1)[C@H](C)O)C(=O)N[C@H](C(=O)O)[C@H](C)O,3.1%,-10.1%,·,-1.9%,33.0%[59 µM],-0.9%
O=C(O)[C@@H]1CSC(c2cccnc2)N1 (some centres not stated),-19.6%,39.8µM*,-0.7,-2.1%,·,-3.3%
O=C1NC(=O)C(=O)C(=O)N1,2.51µM*,14.1µM*,-59.7*,2.82µM*,·,-24.9%
OC[C@@H]1[C@@H](O)[C@H](O)[C@H]2[C@@H](O)CCN21,·,-0.3%,0.8,·,·,·
N#CC1(N2CCCCC2)CCCCC1,·,14.0%,·,·,-4.5%[12.7 µM],·
C=C1C([C@@]2(C)C(OC(C)=O)CC(=O)O[C@@](C)(COC(C)=O)C2CC(=O)OC)C(OC=O)C(OC(=O)C(OC(C)=O)C(C)CC)[C@]2(C)C(c3ccoc3)CC(=O)C12O (some centres not stated),?,10.7%,-1.4,12.7%,-27.9%[2.33 µM],-26.6%
N#CC1=C(N)Oc2n[nH]c(-c3ccccc3)c2C1c1cccc(OC(=O)N2CCOCC2)c1 (configuration not stated),?,2.8%,-7.4,-7.9%,?,-14.4%
COc1ccccc1OCC#CCN1CCOCC1,-3.6%,?,0.3,-5.0%,3.98µM*,-6.9%
C=CCN1C[C@H](C)N([C@H](c2ccc(C(=O)N(CC)CC)cc2)c2cccc(O)c2)C[C@H]1C,-10.8%,-4.5%,0.4,-3.1%,·,-7.2%
Cc1[nH]n(-c2ccccc2)c(=O)c1C(c1ccc([N+](=O)[O-])cc1)c1c(C)[nH]n(-c2ccccc2)c1=O,-7.5%,-11.4%,-4.1,2.1%,11.2µM*,-8.9%
SMILES,Tau fibril ThT,Sfp PPTase inh,Coupling enz,Tau FP inhib,G9a block,Tau fluor counter
O=C1NC(=O)C(=CN2CCc3ccccc32)C(=O)N1,10µM*,-28.8%,-20.2,?,12.6µM*,-19.7%
CN1CCC(O)(c2ccc(Cl)cc2)C(C(=O)c2ccc(Cl)cc2)C1 (configuration not stated),?,-8.0%,1.6,5.7%,10µM*,-11.9%
CCOC(=O)c1c(C)n(COCCO)c2ccc(O)cc12,?,0.0%,-0.3,4.8%,-5.9%,-5.2%
C[C@]12CC[C@H]3C(=CCc4cc(O)ccc43)[C@@H]1CCC2=O,-14.1%,-7.3%,-5.9,9.0%,-18.2%[59 µM],-17.8%
COc1cccc(NC(=O)C2CCN(S(=O)(=O)c3cc(-c4noc(C)n4)ccc3C)CC2)c1,10.8%,·,·,?,8.8%[59 µM],-28.6%
C=CCn1cc(C=C2C(=O)N(C)C(=O)N(C)C2=O)c2ccccc21,·,-5.0%,1.5,·,-3.2%,·
O=C(COc1ccccc1)N1CCN(C/C=C/c2ccccc2)CC1,-6.0%,12.4%,0.0,-2.5%,0.7%[12.7 µM],-6.8%
COCCNC(=O)c1c(NC(=O)c2ccco2)n(Cc2ccccc2)c2nc3ccccc3nc12,14.1µM*,22.4µM*,-33.2*,?,?,?
Clc1ccc(N2CC3CCC(C2)N3)nn1,-8.7%,·,·,-5.6%,23.8µM*,-8.1%
Fc1ccccc1N1CCN(Cc2ccc3c(c2)OCO3)CC1,-6.0%,?,2.4,-6.0%,7.94µM*,-10.1%
COc1ccccc1C1(O)CCN(CCCn2c3ccccc3c3ccccc32)CC1,·,?,4.3,·,·,·
O=C(COc1ccc2ccccc2c1)N1CCN(C2CCN(Cc3ccccc3)CC2)CC1,-9.7%,-0.1%,0.1,0.4%,-48.4%,-3.0%
Cc1ccccc1N1C(=O)NC(=O)/C(=C\c2cc(Br)c(N3CCOCC3)o2)C1=O,15.8µM*,-17.1%,2.8,?,?,-18.6%
CCN1CCN(Cc2cccc(Oc3ccccc3)c2)CC1,-0.3%,?,-0.1,-2.6%,3.55µM*,-1.6%
CCCN1CCC[C@@H]2Cc3[nH]ncc3C[C@H]21,-12.2%,-2.0%,-5.9,4.0%,25.1µM*!,-9.5%
CC/C(=N\Nc1cccc2ccccc12)c1c(O)[nH]c(=O)[nH]c1=O,28.2µM*,?,-9.9,?,1.58µM*,?
Cc1cc(C(=O)CS(=O)c2ccc(F)cc2)cc(C)c1OC(=O)N(C)C (configuration not stated),-11.3%,?,1.4,-5.6%,39.8µM*,6.8%
CCOC(=O)c1c(C)n(Cc2ccco2)c2ccc(O)cc12,-9.3%,44.7µM*,0.3,6.8%,8.91µM*,-14.6%
Cc1noc(C(=O)Nc2sc3c(c2C#N)CCC3)c1Cl,?,-24.8%,-20.1,3.1%,44.7µM*,-14.7%
CP(=O)(O)C1=CCNCC1,0.8%,-0.6%,·,-1.0%,19.1%[59 µM],-4.1%
